# The supplement of paper PMC8728848
# About 410 targets per protein were measured; listed, in parts, are those with the strongest signals and a random draw of the rest.
# B1: Clone646PsrP (Streptococcus pneumoniae) (protein)
# chain: MDHHHHHHHHASENLYFQGAPAINASLNIAKSETKVYTGEGVDSVYRVPIYYKLKVTNDGSKLTFTYTVTYVNPKTNDLGNISSMRPGYSIYNSGTSTQTMLTLGSDLGKPSGVKNYITDKNGRQVLSYNTSTMTTQGSGYTWGNGAQMNGFFAKKGYGLTSSWTVPITGTDTSFTFTPYAARTDRIGINYFNGGGKVVESSTTSQSLSQSKSLSVSAS
# How the values were obtained:
# Experiment in all cases: glycan array binding signal (z-score within array); higher = stronger binding
# Details in all cases: glycan notation: IUPAC condensed, linker removed
# [1] = target: Fuc(a1-2)Gal(b1-3)[Fuc(a1-4)]GlcNAc(b1-2)Man(a1-3)[Fuc(a1-2)Gal(b1-3)[Fuc(a1-4)]GlcNAc(b1-2)Man(a1-3)]Man(b1-4)GlcNAc(b1-4)GlcNAc
# How it was run: (§1)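 Negative Z-scores can be read as non-binding. The Z-score is calculated within each array and then averaged across arrays of one protein sequence at different concentrations or buffers and across linkers. Arrays, 3228 in all, were curated from the Consortium for Functional Glycomics database and kept only where the protein sequence was available.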
# [2] = target: Fuc(a1-2)Gal(b1-4)GlcNAc(b1-2)Man(a1-3)[Fuc(a1-2)Gal(b1-4)GlcNAc(b1-2)Man(a1-6)]Man(b1-4)GlcNAc(b1-4)[Fuc(a1-6)]GlcNAc
# How it was run: as §1
# [3] = target: Fuc(a1-2)Gal(b1-4)GlcNAc(b1-3)Gal(b1-4)GlcNAc
# How it was run: as §1
# [4] = target: Fuc(a1-2)Gal(b1-4)GlcNAc(b1-6)GalNAc
# How it was run: as §1
# [5] = target: Fuc(a1-2)Gal(b1-4)[Fuc(a1-3)]GlcNAc
# How it was run: as §1
# Fuc(a1-2)[Gal(a1-3)]Gal = target: Fuc(a1-2)[Gal(a1-3)]Gal
# How it was run: as §1
# [6] = target: Fuc(a1-2)[Gal(a1-4)]Gal(b1-4)GlcNAc
# How it was run: as §1
# [7] = target: Fuc(a1-2)[GalNAc(a1-3)]Gal(b1-3)GlcNAc(b1-2)Man(a1-3)[Fuc(a1-2)[GalNAc(a1-3)]Gal(b1-3)GlcNAc(b1-2)Man(a1-6)]Man(b1-4)GlcNAc(b1-4)GlcNAc
# How it was run: as §1
# [8] = target: Fuc(a1-2)[GalNAc(a1-3)]Gal(b1-4)GlcNAc(b1-3)Gal(b1-4)GlcNAc
# How it was run: as §1
# [9] = target: Fuc(a1-2)[GalNAc(a1-3)]Gal(b1-4)GlcNAc(b1-3)GalNAc
# How it was run: as §1
# Fuc(a1-3)GlcNAc = target: Fuc(a1-3)GlcNAc
# How it was run: as §1
# [10] = target: Fuc(a1-3)[Gal(b1-4)]GlcNAc(b1-2)Man(a1-3)[Fuc(a1-3)[Gal(b1-4)]GlcNAc(b1-2)Man(a1-6)]Man(b1-4)GlcNAc(b1-4)GlcNAc
# How it was run: as §1
# [11] = target: Fuc(a1-3)[GalNAc(b1-4)]GlcNAc
# How it was run: as §1
# Fuc(b1-3)GlcNAc = target: Fuc(b1-3)GlcNAc
# How it was run: as §1
# [12] = target: Gal(a1-4)Gal(b1-4)GlcNAc(b1-2)Man(a1-3)[Gal(a1-4)Gal(b1-4)GlcNAc(b1-2)Man(a1-6)]Man(b1-4)GlcNAc(b1-4)GlcNAc
# How it was run: as §1
# Gal(a1-6)Glc = target: Gal(a1-6)Glc
# How it was run: as §1
# Gal(b1-2)Gal = target: Gal(b1-2)Gal
# How it was run: as §1
# [13] = target: Gal(b1-3)GlcNAc(b1-2)Man(a1-3)[Gal(b1-3)GlcNAc(b1-2)Man(a1-6)]Man(b1-4)GlcNAc(b1-4)[Fuc(a1-6)]GlcNAc
# How it was run: as §1
# [14] = target: Gal(b1-3)GlcNAc(b1-2)[Gal(b1-3)GlcNAc(b1-6)]Man(a1-6)[Gal(b1-3)GlcNAc(b1-2)Man(a1-3)]Man(b1-4)GlcNAc(b1-4)GlcNAc
# How it was run: as §1
# [15] = target: Gal(b1-3)[Fuc(a1-4)]GlcNAc(b1-3)Gal(b1-4)[Fuc(a1-3)]GlcNAc
# How it was run: as §1
# [16] = target: Gal(b1-3)[Fuc(a1-4)]GlcNAc(b1-6)GalNAc
# How it was run: as §1
# [17] = target: Gal(b1-3)[GlcNAc(b1-6)]GalNAc
# How it was run: as §1
# Gal(b1-4)Glc = target: Gal(b1-4)Glc
# How it was run: as §1
# [18] = target: Gal(b1-4)GlcNAc(b1-2)Man(a1-3)[Gal(b1-4)GlcNAc(b1-2)Man(a1-6)][GlcNAc(b1-4)]Man(b1-4)GlcNAc(b1-4)[Fuc(a1-6)]GlcNAc
# How it was run: as §1
# [19] = target: Gal(b1-4)GlcNAc(b1-2)[Gal(b1-4)GlcNAc(b1-4)]Man(a1-3)[GlcNAc(b1-4)][Gal(b1-4)GlcNAc(b1-2)[Gal(b1-4)GlcNAc(b1-6)]Man(a1-6)]Man(b1-4)GlcNAc(b1-4)GlcNAc
# How it was run: as §1
# [20] = target: Gal(b1-4)GlcNAc(b1-2)[Gal(b1-4)GlcNAc(b1-6)]Man(a1-6)[GlcNAc(b1-4)][Gal(b1-4)GlcNAc(b1-2)Man(a1-3)]Man(b1-4)GlcNAc(b1-4)GlcNAc
# How it was run: as §1
# [21] = target: Gal(b1-4)GlcNAc(b1-3)Gal(b1-4)GlcNAc(b1-2)Man(a1-3)[Gal(b1-4)GlcNAc(b1-3)Gal(b1-4)GlcNAc(b1-2)Man(a1-6)]Man(b1-4)GlcNAc(b1-4)GlcNAc
# How it was run: as §1
# [22] = target: Gal(b1-4)GlcNAc(b1-3)Gal(b1-4)GlcNAc(b1-2)[Gal(b1-4)GlcNAc(b1-3)Gal(b1-4)GlcNAc(b1-6)]Man(a1-6)[Gal(b1-4)GlcNAc(b1-3)Gal(b1-4)GlcNAc(b1-2)Man(a1-3)]Man(b1-4)GlcNAc(b1-4)[Fuc(a1-6)]GlcNAc
# How it was run: as §1
# [23] = target: Gal(b1-4)GlcNAc(b1-3)Gal(b1-4)GlcNAc(b1-3)Gal(b1-4)GlcNAc
# How it was run: as §1
# [24] = target: Gal(b1-4)GlcNAc(b1-3)Gal(b1-4)GlcNAc(b1-3)Gal(b1-4)GlcNAc(b1-2)[Gal(b1-4)GlcNAc(b1-3)Gal(b1-4)GlcNAc(b1-3)Gal(b1-4)GlcNAc(b1-6)]Man(a1-6)[Gal(b1-4)GlcNAc(b1-3)Gal(b1-4)GlcNAc(b1-3)Gal(b1-4)GlcNAc(b1-2)Man(a1-3)]Man(b1-4)GlcNAc(b1-4)[Fuc(a1-6)]GlcNAc
# How it was run: as §1
binder,measurement,setting,value
B1,glycan array binding signal (z-score),[1],1.88
same,glycan array binding signal (z-score),[2],0.523
same,glycan array binding signal (z-score),[3],-0.74
same,glycan array binding signal (z-score),[4],2.58
same,glycan array binding signal (z-score),[5],0.085
same,glycan array binding signal (z-score),Fuc(a1-2)[Gal(a1-3)]Gal,-0.314
same,glycan array binding signal (z-score),[6],0.495
same,glycan array binding signal (z-score),[7],-0.761
same,glycan array binding signal (z-score),[8],-0.638
same,glycan array binding signal (z-score),[9],0.378
same,glycan array binding signal (z-score),Fuc(a1-3)GlcNAc,0.18
same,glycan array binding signal (z-score),[10],-0.096
same,glycan array binding signal (z-score),[11],0.979
same,glycan array binding signal (z-score),Fuc(b1-3)GlcNAc,1.31
same,glycan array binding signal (z-score),[12],-0.434
same,glycan array binding signal (z-score),Gal(a1-6)Glc,0.015
same,glycan array binding signal (z-score),Gal(b1-2)Gal,2.94
same,glycan array binding signal (z-score),[13],-0.421
same,glycan array binding signal (z-score),[14],9.03
same,glycan array binding signal (z-score),[15],-0.797
same,glycan array binding signal (z-score),[16],-0.757
same,glycan array binding signal (z-score),[17],0.41
same,glycan array binding signal (z-score),Gal(b1-4)Glc,0.581
same,glycan array binding signal (z-score),[18],-0.984
same,glycan array binding signal (z-score),[19],-0.776
same,glycan array binding signal (z-score),[20],-0.887
same,glycan array binding signal (z-score),[21],0.169
same,glycan array binding signal (z-score),[22],-0.263
same,glycan array binding signal (z-score),[23],-0.913
same,glycan array binding signal (z-score),[24],-0.442
